The values below come from PubChem BioAssay AID2314 (National Center for Advancing Translational Sciences (NCATS), 2010).

Where “and” joins values, the source holds several entries; their conditions need not be identical. Equal values may be shown once. The campaign covered roughly 300,000 compounds. About 37,000 (12%) were called active. Only a selection was taken, and actives are over-represented in it overall. A number with no mark means an inactive call. Rule as the data show it: active = max response mostly above about 13% (no sharp cut-off); inactive = mostly below about 14%.

The nature of the test: Cycloheximide Counterscreen for Small Molecule Inhibitors of Shiga Toxin. Also: read at 38.3 µM for the half of the compounds with a filed dose; 0% is about no effect. The conditions noted are these: cell reporter, cycloheximide protein synthesis inhibition counterscreen; hits give high values.
Turning to `CCN(CC)c1ccc(NC(=O)CN2CCN(c3ccccn3)CC2)cc1`, the max response is -3.57%.

On to `CCn1c(SCC(=O)N(C)C2CCS(=O)(=O)C2)nnc1-c1cccs1` (stereo not drawn), for which the max response is -1.86%.

Turning to `CC1CN(C(=O)CCC(=O)NC2CCN(Cc3ccccc3)CC2)c2ccccc2O1` (stereo not drawn), the max response is -2.34%.

With `CC(NC(=S)Nc1ccc(S(N)(=O)=O)cc1)c1ccc2c(c1)OCO2` (stereo not drawn), the max response was -3.68%.

Regarding `C=CCNc1cnn(-c2ccc(C)cc2)c(=O)c1Cl`, the max response was 66.7% (active).

Consider `O=C(Nc1ccccc1)c1ccccc1NC(=O)C(F)(F)F`, for which the max response is 11.2%.

With `O=C(NCCOc1ccccc1Cl)C(=O)Nc1ccccc1`, the max response is -6.33%.

As to `CC(C)CCC(C)NC(=O)c1ccc2nccnc2c1` (stereo not drawn), the max response was 53.8% (active).

In the case of `CN(Cc1cccs1)C(=O)Cc1c[nH]c2ccccc12`, the max response is 18.3% (active).

As to `CC(C)CC(=O)NC(=S)Nc1ccc(F)cc1F`, the max response is 23.2% (active).

`Fc1cccc2ncnc(OCc3ccccc3)c12`: the max response is 6.13%.

As to `CC1COc2ccccc2N1C(=O)c1ccc(F)cc1` (stereo not drawn), the max response is -4.53%.

Turning to `Cc1c(Cl)cnc(NC(=O)COC(=O)c2ccc(S(=O)(=O)NCc3ccco3)cc2)c1Cl`, the max response was -0.376%.

With `Cc1cc(OCC(=O)N2CCN(c3ncccn3)CC2)ccc1Cl`, the max response is -2.98%.

Take `COc1ccc(C)cc1NC(=O)CN(C)S(=O)(=O)c1ccc2c(c1)n(C)c(=O)c(=O)n2C`: the max response was 0.886%.

Take `CSc1ccc(NC(=O)/C=C/C(=O)O)cc1`: the max response is 6.1%.

In the case of `CC1CCN(CCCn2c(SCC(=O)NC3CCCC3)nc3ccccc3c2=O)CC1`, the max response is -1.13%.

On to `Cc1ccc2[nH]c(=O)c(CN(C)S(=O)(=O)c3cccc4nonc34)cc2c1`, for which the max response was -10.5%.

On to `CCN(CC)N=Nc1cccc(NC(C)=O)c1`, for which the max response was 15.1% (active).

For the molecule `CCn1c(SCC(=O)Nc2ccc3c(c2)OCCO3)nnc1C(C)C`, the max response was -1.89%.

Turning to `COc1ccc(CN(C)C(=O)c2cc(-c3ccc(C)cc3C)nc3ccccc23)c(OC)c1OC`, the max response is 9.76% (active).

For `CCOc1ccccc1NC(=O)CCS(=O)(=O)c1cccc2nsnc12`, the max response is -6.23%.

On to `COc1c(O)ccc2c1CN1CCc3cc4c(cc3C1C2)OCO4` (stereo not drawn), for which the max response is -3.13%.

As to `COc1ccc(/C=C(\NC(=O)c2ccc(OCC(C)C)cc2)C(=O)OCc2ccco2)cc1`, the max response was -1.98%.

`O=S(=O)(Nc1ccccc1)c1ccc(NS(=O)(=O)c2cccs2)cc1`: the max response is -2.66%.

In the case of `O=C(NC(=S)Nc1cccc(-c2ccc(CO)o2)c1)c1cccs1`, the max response is 12.5%.

Turning to `Cc1oc2cc([N+](=O)[O-])c(O)c([N+](=O)[O-])c2c1C(=O)c1ccc(Br)cc1`, the max response was -7.47%.

Turning to `O=C(O)CC(CC(=O)N1CCOCC1)c1ccccc1` (stereo not drawn), the max response is -2.32%.

For `O=C(CSc1nc(C2CC2)nc2ccccc12)Nc1cccc(O)c1`, the max response was -1.26%.

Take `O=C(NC1CC1)C1=C[C@H](c2c[nH]c3ccccc23)C[C@H](OCc2ccc(CO)cc2)O1`: the max response is 16.2% (active).

With `Cc1nnc(SCC(=O)N2CCc3ccccc32)n1-c1ccccc1`, the max response was -1.58%.

As for `O=C(NCCc1ccccc1)c1ccc2c(c1)N(Cc1ccccc1)CCS2`, the max response was 38.6% (active).

For the molecule `O=C(Nc1nc(-c2ccc3c(c2)OCO3)cs1)c1ccncc1`, the max response is 21% (active).

For `COc1cc2c(cc1OC)CN(CC(=O)Nc1ccc(F)cc1)CC2`, the max response was -3.51%.

Consider `CCOc1ccc(CC(=O)NC2CCN(Cc3ccccc3)CC2)cc1`, for which the max response is 4.32%.

On to `Cc1ccccc1CSc1nnc(-c2ccccc2)c(=O)[nH]1`, for which the max response is 18.4%.

As to `CC(C)OC(=O)CN1CCN(c2ccc(Cl)cc2)CC1`, the max response was -1.75%.

On to `COc1ccc([N+](=O)[O-])cc1N(CC(O)Cn1nnc2ccccc21)S(=O)(=O)c1ccc(C)cc1` (stereo not drawn), for which the max response is 10.2%.

As to `CCOC(=O)c1c(C)[nH]c(C2=NNC(=NC(C)COC)SC2)c1C` (stereo not drawn), the max response was 42.6% (active).

As to `CC(C)(C)C1CCC(C(=O)Nc2cccnc2)CC1` (stereo not drawn), the max response was -2.39%.

Regarding `CC(C)c1ccc(-c2noc(C3CCCN(S(C)(=O)=O)C3)n2)cc1` (stereo not drawn), the max response was 39.9% (active).

Consider `NS(=O)(=O)c1ccc(CCNC(=O)c2ccc([N+](=O)[O-])cc2[N+](=O)[O-])cc1`, for which the max response was -3.47%.

`Cc1ccc(NC(=O)CSCC(=O)NC2CCCCC2)cc1`: the max response is 1.06%.

For `CCCc1cc(-c2n[nH]c(=S)n2CC)c2ccccc2n1`, the max response was -5.71%.

As for `CCC(C)N1C(=S)SC(C)(C)C1N(O)C(=O)NC1CCCCC1` (stereo not drawn), the max response is -3%.

As to `CN(NC(=O)c1ccccc1F)c1nc(C(F)(F)F)nc2ccccc12`, the max response was -3.39%.

In the case of `CC1(C)C(C=C(Cl)Cl)C1C(=O)N(Cc1ccc(Cl)cc1)C1CCS(=O)(=O)C1` (stereo not drawn), the max response is 3.61%.

For the molecule `CN(Cc1c(F)cccc1Cl)S(=O)(=O)c1cccs1`, the max response was -2.55%.

Regarding `Nc1c(C(=O)NCc2ccccc2)sc2nc3c(cc12)C(=O)CCC3`, the max response is 8.86%.

Take `COc1ccc(OC)c(NC(=O)c2ccc3c(c2)CCN3S(C)(=O)=O)c1`: the max response is -0.802%.

Consider `C[C@H](NC(=O)c1nc[nH]c1C(=O)NCC(=O)OC(C)(C)C)c1ccccc1`, for which the max response was 3.3%.

`COc1ccc(NS(=O)(=O)c2cc(NC(=O)CC(=O)c3ccc([N+](=O)[O-])cc3)ccc2C)cc1`: the max response is -3.18%.

On to `C1=C(CCNc2ncnc3c2cnn3-c2ccccc2)CCCC1`, for which the max response was 34.6% (active).

As for `O=C(NC(=S)Nc1ccc(NC(=O)c2cccs2)cc1)c1ccc([N+](=O)[O-])cc1`, the max response is 0.608%.

In the case of `Cc1ccc(NC(=O)CCN2C(=O)c3ccccc3C2=O)cc1C`, the max response was -2.39%.

`O=C(O)c1ccccc1NC(=O)c1ccccc1-c1ccccc1C(=O)O`: the max response is 1.58%.

Consider `COCCNC(=S)N/N=C/c1c(C)[nH]c2ccccc12`, for which the max response was 8.43%.

With `CCOCCCNCc1cc(Br)ccc1OCC`, the max response was 1.32%.

Regarding `CN1/C(=C\C(=O)c2cccnc2Cl)C(C)(C)c2ccccc21`, the max response was 17.7% (active).

With `COc1ccc(/C=C(\NC(=O)c2ccc(OC)c(OC)c2)C(=O)NCCc2c[nH]c3ccccc23)cc1`, the max response was -2.44%.

For `CC1(C(=O)N/N=C/c2cc3c(cc2Br)OCO3)CC1(Br)Br` (stereo not drawn), the max response was 4.29%.

Turning to `CC1CCN(c2c(NCc3ccc(C(=O)NCc4ccccc4)cc3)c(=O)c2=O)CC1`, the max response is 3.3%.

For `CCCNC(=O)CCn1nc(-c2ccccc2)c2ccccc2c1=O`, the max response is -3.01%.

Regarding `CCCCNC(=O)N(O)C1N(/N=C/c2ccc(N(C)C)cc2)C(=S)SC1(C)C` (stereo not drawn), the max response was -1.87%.

For the molecule `Cc1ccc(-c2cc(=O)c3ccc(Cl)cc3[nH]2)cc1`, the max response was -0.873% and 14.9%.

As to `CCN=C1S/C(=C\c2cc(Br)ccc2OCC(=O)OCC)C(=O)N1CC`, the max response is 2.07%.

`CCN(CC)S(=O)(=O)c1ccc(N2CC(C(=O)NCc3cccnc3)CC2=O)cc1` (stereo not drawn): the max response is -8.09%.

Turning to `Cc1cccc([C@@H]2[C@@H]3C(=O)N(C)C(=O)[C@@H]3[C@@H]3C(=O)Nc4ccccc4C(=O)N23)c1`, the max response was 1.14%.

For the molecule `O=C(N/N=C/c1ccc(Cl)cc1)c1nc2ccc([N+](=O)[O-])cc2c(=O)[nH]1`, the max response is -1.53%.

`Nc1ccc2nn(-c3ccc(Cl)cc3)nc2c1`: the max response was 39.4% (active).

For `COc1cccc(NC(=O)NCCN2CCCCC2)c1`, the max response is 0.722%.

Consider `Cc1nc2cc(-c3ccc(F)cc3)nn2c(N2CCOCC2)c1C`, for which the max response is 16.4%.

On to `Cn1c(SCC(=O)c2ccc(F)cc2)nnc1-c1ccccn1`, for which the max response was 6.35%.

Consider `CN(C)S(=O)(=O)c1cccc(NC(=S)NCc2ccc3c(c2)OCO3)c1`, for which the max response was 0.966%.

For `[O-][n+]1onc2c1CCc1[nH]c(-c3ccccc3)nc1-2`, the max response was -2.38%.

`Cc1cc2nc(C)n(CCCNC(=O)Nc3ccccc3)c2cc1C`: the max response is -3.47%.

For the molecule `CC(=O)N[C@@H](C)C(=O)N1CCC(n2nccc2NC(=O)CCCc2ccccc2)CC1`, the max response is 24.6% (active).

For `C=CCn1c(C23CC4CC(CC(C4)C2)C3)n[nH]c1=S`, the max response is -2.9%.

Consider `CC(=O)c1ccc(OCCN2CCOCC2)cc1`, for which the max response is 3.75%.

Regarding `COc1ccc(CSc2nnnn2-c2ccc(C(=O)O)cc2)cc1`, the max response was -3%.

Consider `Cc1ccccc1OCCC(=O)OCC(=O)NC(C)c1ccccc1` (stereo not drawn), for which the max response was 1.95%.

For the molecule `O=C(Nc1ccc2c(c1)OCO2)c1sc2cc(Cl)ccc2c1Cl`, the max response was 2.36%.

As for `CCS(=O)(=O)C1=NSC2=NC(=O)/C(=C\c3cc(C)n(-c4cccc(OC)c4)c3C)C(=N)N21`, the max response was 3.96%.

Regarding `CC(=O)c1ccc(NC(=O)c2sc3nc4n(c(=O)c3c2C)CCCCC4)cc1`, the max response was 47.8% (active).

Consider `Cc1nn(CCCC(=O)NCc2ccccc2Cl)c(=O)c2nccn12`, for which the max response is -3.04%.

For `Cc1nc(N=C(N)N)nc2c(C)cccc12`, the max response was 3.71%.

For `Cc1c(NC(=O)c2coc(=O)c(Br)c2)c(=O)n(-c2ccccc2)n1C`, the max response is 10.1%.

Take `Cc1nc2ccccc2c(=O)n1Cc1ccc([N+](=O)[O-])cc1`: the max response is -1.56%.

For `CC(=O)Nc1ccc(S(=O)(=O)N2N=NC3C2C2CC4C3(CN(C(=O)OC(C)(C)C)S4(=O)=O)O2)cc1` (stereo not drawn), the max response is 3.73%.

Turning to `Cc1ccccc1N1CCN(C2CCCN(C(=O)c3cn4c(C)cccc4n3)C2)CC1` (stereo not drawn), the max response is -1.34%.

For `O=C(OCC(=O)c1c[nH]c2ccccc12)c1cccc(O)c1`, the max response was 72.9% (active).

Take `Cc1ccccc1Nc1nc(N)nc(CSc2nnc3ccccn23)n1`: the max response is 13.9% (active).

As for `Cc1cccc(OCC(O)Cn2c(N3CCCCC3)nc3c2c(=O)[nH]c(=O)n3C)c1` (stereo not drawn), the max response is 14.8%.
